{"source": "the supplement of paper PMC9942566", "note": "± gives the standard deviation of the averaged measurements."}
{"test_system": "Serratia marcescens K904 PosmB-luxCDABE reporter (pMQ747)", "test": "PosmB-lux reporter fold induction (RLU/OD600 relative to no-compound control), highest over Biolog concentrations; higher = stronger Rcs reporter activation", "conditions": "wild type K904; 4 h", "procedure": "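Serratia marcescens K904 (wild type) or its isogenic ΔrcsB mutant, carrying the Rcs-dependent PosmB-luxCDABE reporter plasmid pMQ747, was grown in LB at OD600 0.1 in Biolog Phenotype MicroArray plates PM11-20 for 4 h at 30-32°C. Each compound is present at 3-4 proprietary concentrations (not stated); per the Fig. S1 legend the value given is the highest fold over those wells. Three independent trials.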"}
{"smiles": "Nc1ccc2cc3ccc(N)cc3nc2c1", "note": "[proflavine] (Biolog plate: PM20, well positions: D1-4)", "PosmB-lux reporter fold induction": "1.15 ± 0.24"}
{"smiles": "CN[C@@H]1[C@H](O[C@H]2[C@H](O[C@H]3[C@H](O)[C@@H](O)[C@H](NC(=N)N)[C@@H](O)[C@@H]3NC(=N)N)O[C@@H](C)[C@]2(O)CO)O[C@@H](CO)[C@H](O)[C@H]1O", "note": "[dihydro-streptomycin] (Biolog plate: PM19, well positions: G5-8)", "PosmB-lux reporter fold induction": "1.47 ± 0.16"}
{"smiles": "C[C@@H]1NC(=O)[C@@H](N)CNC(=O)[C@H](C2CCNC(=N)N2)NC(=O)/C(=C/NC(N)=O)NC(=O)[C@H](CNC(=O)CC(N)CCCN)NC1=O.N=C1NCC[C@H]([C@@H]2NC(=O)/C(=C/NC(N)=O)NC(=O)[C@H](CNC(=O)C[C@@H](N)CCCN)NC(=O)[C@H](CO)NC(=O)[C@@H](N)CNC2=O)N1", "note": "[Capreomycin] (Biolog plate: PM11, well positions: D1-4)", "PosmB-lux reporter fold induction": "1.24 ± 0.1"}
{"smiles": "[Cl][Fe]([Cl])[Cl]", "note": "[ferric chloride] (Biolog plate: PM16, well positions: G5-8)", "PosmB-lux reporter fold induction": "0.898 ± 0.3"}
{"smiles": "CCN(CC)CCOC(=O)c1ccc(N)cc1", "note": "[Procaine] (Biolog plate: PM15, well positions: A2-4)", "PosmB-lux reporter fold induction": "1.21 ± 0.28"}
{"smiles": "CCCCCCCC[N+](C)(CCCCCCCC)CCCCCCCC", "note": "[methyltrioctyl-ammonium chloride] (Biolog plate: PM19, well positions: B1-4)", "PosmB-lux reporter fold induction": "1.17 ± 0.32"}
{"smiles": "CC1(C)S[C@@H]2[C@H](NC(=O)[C@H](N)c3ccc(O)cc3)C(=O)N2[C@H]1C(=O)O", "note": "[Amoxicillin] (Biolog plate: PM11, well positions: B1-4)", "PosmB-lux reporter fold induction": "2.48 ± 0.35"}
{"smiles": "NO", "note": "[hydroxylamine] (Biolog plate: PM19, well positions: G9-12)", "PosmB-lux reporter fold induction": "1.82 ± 0.33"}
{"smiles": "CN[C@@H]1[C@@H](O)[C@@H](O[C@@H]2[C@@H](O)[C@H](O[C@H]3OC(CN)=CC[C@H]3N)[C@@H](N)C[C@H]2N)OC[C@]1(C)O", "note": "[Sisomicin] (Biolog plate: PM12, well positions: D1-4)", "PosmB-lux reporter fold induction": "1.55 ± 0.14"}
{"smiles": "N=C(NCCCCCCNC(=N)NC(=N)Nc1ccc(Cl)cc1)NC(=N)Nc1ccc(Cl)cc1", "note": "[chlorhexidine] (Biolog plate: PM19, well positions: C1-4)", "PosmB-lux reporter fold induction": "1.21 ± 0.081"}
{"smiles": "Nc1ccc(S(=O)(=O)Nc2ncccn2)cc1", "note": "[Sulfadiazine] (Biolog plate: PM12, well positions: E5-8)", "PosmB-lux reporter fold induction": "2.21 ± 0.27"}
{"smiles": "CCn1cc(C(=O)O)c(=O)c2cc(F)c(N3CCNCC3)nc21", "note": "[Enoxacin] (Biolog plate: PM11, well positions: E5-8)", "PosmB-lux reporter fold induction": "2.1 ± 0.62"}
{"smiles": "CCn1cc(C(=O)O)c(=O)c2cc(F)c(N3CCNC(C)C3)c(F)c21", "note": "(stereo not given) [Lomefloxacin] (Biolog plate: PM11, well positions: B9-12)", "PosmB-lux reporter fold induction": "1.5 ± 0.2"}
{"smiles": "Cc1cc(O)cc(C)c1Cl", "note": "[chloroxylenol] (Biolog plate: PM16, well positions: H5-8)", "PosmB-lux reporter fold induction": "2.08 ± 0.6"}
{"smiles": "Cc1cc(NS(=O)(=O)c2ccc(N)cc2)no1", "note": "[Sulfa-methoxazole] (Biolog plate: PM12, well positions: G5-8)", "PosmB-lux reporter fold induction": "2.26 ± 0.52"}
{"smiles": "OB(O)O", "note": "[Boric acid] (Biolog plate: PM14, well positions: C1-4)", "PosmB-lux reporter fold induction": "1.77 ± 1.2"}
{"smiles": "Cn1cnc([N+](=O)[O-])c1Sc1ncnc2[nH]cnc12", "note": "[azathioprine] (Biolog plate: PM18, well positions: B9-12)", "PosmB-lux reporter fold induction": "0.797 ± 0.12"}
{"smiles": "CC(C)c1nc2nc(N)nc(N)c2nc1C(C)C", "note": "[2,4-Diamino-6,7-diisopropyl-pteridine] (Biolog plate: PM12, well positions: E1-4)", "PosmB-lux reporter fold induction": "2.38 ± 0.48"}
{"smiles": "On1ccccc1=S", "note": "[1-Hydroxy-pyridine-2-thione] (Biolog plate: PM14, well positions: C5-8)", "PosmB-lux reporter fold induction": "4.06 ± 1.3"}
{"smiles": "CN[C@@H]1[C@H](O[C@H]2[C@H](O[C@H]3[C@H](O)[C@@H](O)[C@H](N=C(N)N)[C@@H](O)[C@@H]3N=C(N)N)O[C@@H](C)[C@]2(O)C=O)O[C@@H](CO)[C@H](O)[C@H]1O", "note": "[streptomycin] (Biolog plate: PM16, well positions: E1-4)", "PosmB-lux reporter fold induction": "0.916 ± 0.16"}
{"smiles": "CC1(C)S[C@@H]2[C@H](NC(=O)C(C(=O)O)c3ccccc3)C(=O)N2[C@H]1C(=O)O", "note": "(stereo not given in full) [Carbenicillin] (Biolog plate: PM14, well positions: G5-8)", "PosmB-lux reporter fold induction": "42 ± 28"}
{"smiles": "CO[C@H]1C[C@H](O[C@H]2[C@H](C)[C@@H](O[C@@H]3O[C@H](C)C[C@H](N(C)C)[C@H]3O)[C@@H](C)C[C@@]3(CO3)C(=O)[C@H](C)[C@@H](O)[C@@H](C)[C@@H](C)OC(=O)[C@@H]2C)O[C@@H](C)[C@@H]1O", "note": "[Oleandomycin] (Biolog plate: PM15, well positions: F5-8)", "PosmB-lux reporter fold induction": "3.29 ± 1.7"}
{"smiles": "CCOc1ccc2ccccc2c1C(=O)N[C@@H]1C(=O)N2[C@@H]1SC(C)(C)[C@@H]2C(=O)O", "note": "[Nafcillin] (Biolog plate: PM11, well positions: D9-12)", "PosmB-lux reporter fold induction": "2.29 ± 0.21"}
{"smiles": "CNC(C)C1CCC(N)C(OC2C(N)CC(N)C(OC3OCC(C)(O)C(NC)C3O)C2O)O1", "note": "(stereo not given) [Gentamicin] (Biolog plate: PM11, well positions: G5-8)", "PosmB-lux reporter fold induction": "1.41 ± 0.081"}
{"smiles": "NCC(=O)NO", "note": "[glycine hydroxamate] (Biolog plate: PM16, well positions: H1-4)", "PosmB-lux reporter fold induction": "2.05 ± 0.2"}
{"smiles": "Nc1ccc(S(=O)(=O)Nc2ccc(Cl)nn2)cc1", "note": "[sulfachloro-pyridazine] (Biolog plate: PM17, well positions: C5-8)", "PosmB-lux reporter fold induction": "1.46 ± 0.31"}
{"smiles": "O=c1ccc2ccc(O)cc2o1", "note": "[umbelliferone] (Biolog plate: PM19, well positions: C5-8)", "PosmB-lux reporter fold induction": "1.07 ± 0.18"}
{"smiles": "CCS(=O)(=O)CCn1c([N+](=O)[O-])cnc1C", "note": "[tinidazole] (Biolog plate: PM18, well positions: F5-8)", "PosmB-lux reporter fold induction": "1.53 ± 0.081"}
{"smiles": "CC1(C)S[C@@H]2[C@H](NC(=O)Cc3ccccc3)C(=O)N2[C@H]1C(=O)O", "note": "[Penicillin G] (Biolog plate: PM12, well positions: A2-4)", "PosmB-lux reporter fold induction": "1.66 ± 0.23"}
{"smiles": "CCCCCCCCCCCC[N+](C)(C)CCOc1ccccc1", "note": "[Domiphen bromide] (Biolog plate: PM15, well positions: D5-8)", "PosmB-lux reporter fold induction": "1.98 ± 0.26"}
{"smiles": "CO[C@@H]1[C@@H](OC(N)=O)[C@@H](O)[C@H](Oc2ccc3c(O)c(NC(=O)c4ccc(O)c(CC=C(C)C)c4)c(=O)oc3c2C)OC1(C)C", "note": "[Novobiocin] (Biolog plate: PM12, well positions: D9-12)", "PosmB-lux reporter fold induction": "4.98 ± 0.98"}
{"smiles": "NC(CO)C(=O)NNCc1ccc(O)c(O)c1O", "note": "(stereo not given) [Benserazide] (Biolog plate: PM20, well positions: A9-12)", "PosmB-lux reporter fold induction": "1.16 ± 0.17"}
{"smiles": "O=C(O)CN(CCN(CC(=O)O)CC(=O)O)CC(=O)O", "note": "(Biolog plate: PM15, well positions: B5-8)", "PosmB-lux reporter fold induction": "1.66 ± 0.13"}
{"smiles": "CCn1cc(C(=O)O)c(=O)c2cc(F)c(N3CCNCC3)cc21", "note": "[norfloxacin] (Biolog plate: PM16, well positions: B1-4)", "PosmB-lux reporter fold induction": "1.02 ± 0.2"}
{"smiles": "C[C@@H]1O[C@@H]1P(=O)(O)O", "note": "[Phosphomycin] (Biolog plate: PM16, well positions: A5-8)", "PosmB-lux reporter fold induction": "0.962 ± 0.25"}
{"smiles": "CCCCCCCCCCCC[N+](C)(C)C", "note": "[Dodecyltrimethyl ammonium bromide] (Biolog plate: PM12, well positions: H9-12)", "PosmB-lux reporter fold induction": "2.03 ± 0.22"}
{"smiles": "CCn1cc(C(=O)O)c(=O)c2ccc(C)nc21", "note": "[Nalidixic Acid] (Biolog plate: PM11, well positions: E9-12)", "PosmB-lux reporter fold induction": "3.44 ± 0.51"}
{"smiles": "CCCCC(CC)CNC(=N)NC(=N)NCCCCCCNC(=N)NC(=N)NCC(CC)CCCC", "note": "(stereo not given) [Alexidine] (Biolog plate: PM15, well positions: E1-4)", "PosmB-lux reporter fold induction": "2.48 ± 0.99"}
{"smiles": "Nc1ncn([C@@H]2O[C@H](CO)[C@@H](O)[C@H]2O)c(=O)n1", "note": "[5-azacytidine] (Biolog plate: PM16, well positions: E5-8)", "PosmB-lux reporter fold induction": "1.15 ± 0.41"}
{"smiles": "C[n+]1c2cc(N)ccc2cc2ccc(N)cc21.Nc1ccc2cc3ccc(N)cc3nc2c1", "note": "[Acriflavine] (Biolog plate: PM14, well positions: A2-4)", "PosmB-lux reporter fold induction": "1.45 ± 0.32"}
